# Bioassay records deposited in PubChem BioAssay by several laboratories.
# This is a sample that favours compounds with a hit; in the whole collection about 4.2% have one here.
# NLRP3 yeast inh: inhibitors of NALP3 inflammasome in yeast. AID 2825. Yeast reconstituted NLRP3/ASC/caspase-1, beta-gal luminescence, 24 h. 330,000 compounds, 0.39% hits. inhibition, % at 10 µM;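 active means inhibition of 50% or more; inactive means inhibition below 50%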;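 further: plate controls were induced DMSO wells for no effect and uninduced yeast grown without galactose for full effect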
# TIM10 inh: growth inhibitors of TIM10 yeast strain; S. cerevisiae TIM10 strain growth, BacTiter-Glo luminescence, 24 h; 330,000 compounds, 1.4% hits; inhibition, % at 10 µM; AID 463195;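 active means inhibition of 40% or more at the single tested concentration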;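 further: wild-type TIM10 isogenic control strain grown at permissive 25 °C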
# tim10-1 inh: inhibits growth of tim10-1 mutant yeast. S. cerevisiae tim10-1 ts strain growth, BacTiter-Glo, 24 h. inhibition, % at 20 µM. 330,000 compounds, 2.2% hits;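 active means inhibition of at least 40%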;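 further: mutant grown at 25 °C; 0% = DMSO wells with yeast and 100% = wells holding no yeast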
# NALP1 yeast inh: inhibitors of NALP1 inflammasome in yeast. S. cerevisiae NALP1/ASC/caspase-1 growth, X-gal OD620, 72 h. inhibition, % at 10 µM. 280,000 compounds, 0.61% hits. AID 2071; in the data active means inhibition mostly above about 24%, no sharp cut-off; inactive means mostly below about 32%
# V-ATPase pH: yeast V-ATPase proton transport regulation by pHLuorin; S. cerevisiae, pHLuorin cytosolic pH fluorescence; response, % at 10 µM; 350,000 compounds, 0.37% hits; AID 504577; in the data active means response mostly above about 7.3%, no sharp cut-off; inactive means mostly below about 5.4%; further: actives read high
# tim23-1 inh: tim23-1 yeast growth inhibition; S. cerevisiae tim23-1 growth, BacTiter-Glo luminescence, 24 h; inhibition, % at 20 µM; 330,000 compounds, 1.3% hits; AID 463212;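 active means growth inhibition of the mutant yeast at or above 50%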;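 further: temperature-sensitive mutant grown at 25 °C; plate controls were DMSO-treated mutant yeast for no effect and medium wells lacking yeast for full effect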
# tim23-1 confirm: tim23-1 yeast growth inhibition, confirmed. 4,400 compounds, 83% hits. shares compounds with tim23-1 inh. S. cerevisiae tim23-1 growth, BacTiter-Glo luminescence, 24 h. AID 463218. inhibition, % at 20 µM;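 active means inhibition above about 39% in either of two replicate wells at 20 µM, limit read from the data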;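 further: temperature-sensitive tim23-1 mutant grown at 25 °C; 0% = DMSO wells with yeast and 100% = medium wells without yeast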
# VATPase regulator: yeast V-ATPase proton transport regulation; S. cerevisiae pHLuorin cytosolic pH; shares compounds with V-ATPase pH; response, % at 10 µM; 980 compounds, 2% hits; in the data active means response above about 24%;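 further: plate controls were vehicle wells for no effect and positive control wells for full effect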
# An asterisk follows results filed as active; . = no result given.
SMILES,NLRP3 yeast inh,TIM10 inh,tim10-1 inh,NALP1 yeast inh,V-ATPase pH,tim23-1 inh,VATPase regulator,others
COc1ccccc1-n1c(-c2ccccc2Br)nc2ccccc2c1=O,5,6,30,34,1,27,.,
O=C1NC(=O)C(C(CC(=O)c2ccccc2)c2ccccc2)C(=O)N1 (centres undefined),-8,9,-5,-11,-4,15,.,
Cc1cccc(C(=O)Nc2ccc(Cl)cc2C(=O)c2ccccc2)c1,13,25,25,29,9.0*,32,-1,
COC(=O)C1=C(c2cc3ccccc3s2)C[C@@H]2CC[C@H]1N2C(=O)N1CCC(C)CC1,19,28,19,.,-5,36,.,
O=c1[nH]c(=S)n(CCC2=CCCCC2)c(O)c1/C=N/N1CCOCC1,11,36,37,5,0,52*,.,tim23-1 confirm=37*
CC12CCC(=O)C=C1CCC1C2C(O)CC2(C)C(O)CCC12 (centres undefined),.,.,.,.,-1,.,.,
CN1C(=O)/C(=C\c2ccc(Br)s2)C(=O)NC1=S,.,.,.,3,21*,.,97*,
CC/C(=C\C=C\[C@@H]1C=C[C@@H]2CCC[C@H]2[C@@H]1C(=O)c1ccc[nH]1)[C@@H]1O[C@@H]([C@@H](C)C(=O)O)CC[C@@H]1C,0,12,35,8,.,21,.,
CN(CCc1nnc(N)s1)[N+](=O)[O-],24,1,2,-21,-1,6,.,
CCCCCCn1c(=O)c(C(=O)Nc2c(C)n(C)n(-c3ccccc3)c2=O)c(O)c2ccccc21,18,-2,17,.,11*,17,2,
CCCCCc1nc2c(c(=O)c3ccccc3n2C)c(=O)n1C1CCCCCC1,36,0,-40,28,2,70*,.,tim23-1 confirm=-34
CCC1CCCCN1CC(=O)c1ccc(OC(F)F)cc1 (centres undefined),1,4,14,30,-1,3,.,
O=c1[nH]c(=S)n(Cc2ccc(F)cc2)c(O)c1C=NCc1ccc2c(c1)OCO2,17,-25,-21,.,0,-36,.,
O=C(O)CCn1cc(C=C2C(=O)NC(=S)NC2=O)c(-c2cccc(Cl)c2)n1,7,6,2,14,8.0*,11,-1,
CCOP(=O)(OCC)c1cccc(O)c1,-1,10,11,-5,-4,1,.,
CC1(C)OC(c2ccccc2)=C/C(=C/C=C2C(=O)NC(=S)NC2=O)O1,15,21,25,4,.,57*,.,tim23-1 confirm=63*
Cc1[nH]c2ccccc2c1C(=O)C(=O)N1CC2CC(C1)c1cccc(=O)n1C2 (centres undefined),-2,2,5,28,9.1*,-2,-1,
